hERG WT inh = blocks the wildtype human KCNH2 potassium channel. Q12809. U2OS, BacMam KCNH2, thallium flux FluxOr; hits give low values. activity change, % at 1.84 µM. hit rate 0.37% among 340,000;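 active = maximum activity change below -70%; inconclusive = maximum activity change between -70% and -50%; inactive = maximum activity change above -50%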
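U2OS cells transduced with wild-type KCNH2 virus are loaded with FluxOr dye for 45 min, and thallium flux is measured in kinetic reads before and after stimulation buffer. Rate constants are normalized to DMSO controls.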
CtBP-E1A inh = inhibitors of CtBP/E1A interaction. AlphaScreen GST-E1A/His-CtBP binding, 1536-well; hits give low values. activity change, % (no concentration beside the values). hit rate 0.49% among 340,000. AID 651724
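Steps: dispense buffer (Tris pH 8.0, NaCl 300 mM, TCEP 1 mM, BSA, Tween 20); add 5X protein mix (GST-E1A, His-CtBP, 125 nM each); pin 23 nL compound; 2 h at 37 °C, dark; add 5X beads (50 ug/mL); 1 h; read.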
KCNH2 3.1 inh = KCNH2 3.1 (human) potassium channel inhibition | U2OS KCNH2 3.1, thallium flux FluxOr; hits give low values | activity change, % (tested at about 1.8 µM) | hit rate 0.95% among 340,000 | AID 720553;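 active = maximum activity change below -70%; inconclusive = maximum activity change from -70% to -50%; inactive = maximum activity change above -50%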;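 note: thallium influx rate constant from kinetic fluorescence after stimulation buffer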
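Virally transduced U2OS (3.1 isoform, 4 h infection in dark at RT) → overnight 37 C → FluxOr + Red40 in HBSS/HEPES, 45 min → stimulation buffer, 2 min kinetic read → rate constant vs DMSO controls.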
Six1-Eya2 blk = inhibitors of human Six1/Eya2 interaction; Q15475+O00167; AlphaScreen GST-Six1/His-Eya2 binding, biochemical; hits give low values; activity change, % (no concentration beside the values); hit rate 0.56% among 360,000
Target sequence (O00167 whole entry, looked up): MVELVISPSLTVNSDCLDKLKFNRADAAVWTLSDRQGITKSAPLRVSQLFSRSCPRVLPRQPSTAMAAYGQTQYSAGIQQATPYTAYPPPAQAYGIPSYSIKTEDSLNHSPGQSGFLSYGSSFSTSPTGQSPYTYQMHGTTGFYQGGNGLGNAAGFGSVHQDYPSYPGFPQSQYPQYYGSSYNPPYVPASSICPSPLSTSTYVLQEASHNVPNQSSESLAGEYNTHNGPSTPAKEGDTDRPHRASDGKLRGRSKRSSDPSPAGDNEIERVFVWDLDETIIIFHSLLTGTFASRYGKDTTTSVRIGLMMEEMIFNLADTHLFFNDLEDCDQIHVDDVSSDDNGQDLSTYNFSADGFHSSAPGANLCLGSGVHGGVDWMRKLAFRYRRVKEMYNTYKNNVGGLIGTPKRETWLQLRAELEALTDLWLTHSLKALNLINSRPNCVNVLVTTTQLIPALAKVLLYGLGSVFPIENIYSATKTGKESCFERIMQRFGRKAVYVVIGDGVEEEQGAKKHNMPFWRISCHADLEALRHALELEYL
Target sequence (Q15475 whole entry, looked up): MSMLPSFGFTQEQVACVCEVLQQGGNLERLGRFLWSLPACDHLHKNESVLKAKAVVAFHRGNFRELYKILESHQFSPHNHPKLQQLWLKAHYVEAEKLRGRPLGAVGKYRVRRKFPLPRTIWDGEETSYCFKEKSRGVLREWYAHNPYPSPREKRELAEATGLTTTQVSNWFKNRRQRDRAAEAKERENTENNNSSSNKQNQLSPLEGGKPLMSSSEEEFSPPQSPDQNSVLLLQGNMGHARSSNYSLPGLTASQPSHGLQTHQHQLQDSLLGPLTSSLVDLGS
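GST-Six1 + His-Eya2 (5X stock: 250/500 nM); Tris pH 8.0, 300 mM NaCl, 0.05% BSA, 0.02% Tween 20; GSH donor/Ni acceptor beads; 1 h 37 °C dark; AlphaScreen readout.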
JMJD2E inh = JMJD2E (human) inhibition | B2RXH2 | JMJD2E catalytic domain, FDH-coupled NADH fluorescence (FDH is formaldehyde dehydrogenase) | Potency, µM (titrated, usually from 57.1 µM), hits mostly inhibitors | hit rate 1.6% among 230,000 | AID 2147; active = well fitted inhibition curve with a large enough effect, not every such curve was filed as active; inconclusive = small, poorly fitted or top-dose-only effect, or another doubt; inactive = no such curve, though single readings can be large or run the other way; note: nearly all actives have a fitted effect of over 50% in size
Of the large screens only hits and unclear results are named; the others gave an inactive call. Hits are enriched below; roughly 2% of the tested compounds scored in any of these assays. Cut-off read from the data, not from the text of the source, unless noted: active = activity change below about -65%; inconclusive = mostly about -30% to -63%; inactive = weaker than that.

CCCCCCCCCCOC(=O)Cn1c(COc2ccccc2)[n+](C)c2ccccc21	none (no result: CtBP-E1A inh, JMJD2E inh)
COC(=O)c1cc(O)c(O)c(O)c1	JMJD2E inh 16µM (no result: CtBP-E1A inh)
O=C(Nc1cnn(C23CC4CC(CC(C4)C2)C3)c1)c1cc(-c2ccccc2)on1	KCNH2 3.1 inh -75
O=C(Nc1nc(-c2ccc3ccccc3c2)cs1)C1CCN(S(=O)(=O)c2cccs2)CC1	JMJD2E inh 18µM
COC(=O)c1ccc(N2CCOCC2)c(NC(=O)c2cc3ccccc3o2)c1	none (no result: JMJD2E inh)
O=C1C2C3C=CC(CC3)C2C(=O)N1/N=C/c1ccc(O)c(O)c1 (stereo not given)	JMJD2E inh 16µM
CCN(CCNC(=O)C1CCN(Cc2nc(-c3ccc(Cl)cc3)oc2C)CC1)c1ccccc1	CtBP-E1A inh inconclusive, KCNH2 3.1 inh -72, Six1-Eya2 blk inconclusive
Cc1cc(C)c(N=C2C(=O)Nc3ccccc32)c(C)c1	none (no result: JMJD2E inh)
O=C1c2ccccc2C(=O)N1c1nccs1	none (no result: JMJD2E inh)
O=C(O)CP(=O)(O)O	none
CCC(c1ccccc1)c1nnc(NC(=O)c2ccco2)s1 (stereo not given)	KCNH2 3.1 inh -116.7 (no result: CtBP-E1A inh)
N#C/C(=C\c1c[nH]c2ccccc12)C(=O)c1ccc(O)c(O)c1	JMJD2E inh 2.2µM (no result: hERG WT inh, CtBP-E1A inh, KCNH2 3.1 inh, Six1-Eya2 blk)
CC(Oc1ccc(Br)cc1)C(=O)N1CCC(C(N)=O)CC1 (stereo not given)	KCNH2 3.1 inh -71
COc1ccc(-n2c(C)cc(C=O)c2C)cc1Cl	none
CSc1ncccc1C(=O)OCn1nnc2ccccc2c1=O	none
COc1ccc(C2C=C(C)Nc3nc4ccccc4n32)cc1 (stereo not given)	JMJD2E inh inconclusive
CCN(CC)c1ccc(N=Cc2ccc(N(CC)CC)cc2O)cc1	Six1-Eya2 blk inconclusive, JMJD2E inh inconclusive
Cc1ccc(-n2c(C)cc(/C=C3\NC(=O)NC3=O)c2C)c(C)c1	JMJD2E inh 25.1µM
CCCN1CCC(=O)N([C@H](CSc2ccc(Br)cc2)c2ccccc2)CC1	hERG WT inh -130, KCNH2 3.1 inh -116
O=C(Nc1nc(-c2ccc(S(=O)(=O)N3CCCC3)cc2)cs1)c1cccs1	CtBP-E1A inh -75, Six1-Eya2 blk -73, JMJD2E inh inconclusive
Cc1cccnc1NC(=O)C1CC(=O)N(c2ccc3c(c2)OCCO3)C1 (stereo not given)	none (no result: JMJD2E inh)
CC(C)C[C@H](NC(=O)c1nc[nH]c1C(=O)N1CCNCC1)C(=O)OCc1ccccc1	none (no result: JMJD2E inh)
Cc1ccc(-n2cc(CN3CCC(CO)(Cc4ccccc4)CC3)cn2)cc1	none (no result: hERG WT inh, CtBP-E1A inh, KCNH2 3.1 inh, Six1-Eya2 blk)
Cc1cccc(NC(=O)CN2CCN(C(=O)c3cccc(-n4cnnn4)c3)CC2)c1C	none (no result: JMJD2E inh)
CC(=O)Nc1cccc(C(=O)Nc2ccccc2N2CCOCC2)c1	none
CCOc1cc(C(=O)Nc2cccc(OCC(=O)N3CCOCC3)c2)cc(OCC)c1OCC	none (no result: JMJD2E inh)
N#Cc1ccc(C(=O)Nc2ccc3ccccc3c2)cc1	none (no result: JMJD2E inh)
COc1ccc(NC(=O)c2[nH]c(C)c(C(C)=O)c2C)cc1S(=O)(=O)Nc1ccc(Br)cc1	none
O=C(CN1CCN(Cc2ccccc2)CC1)Nc1ccc([N+](=O)[O-])cc1C(=O)Nc1ccccc1F	hERG WT inh -82, KCNH2 3.1 inh -103 (no result: CtBP-E1A inh)
COc1ccc(-n2c(C)nc3cc(C(=O)NCCN4CCOCC4)ccc32)cc1	hERG WT inh -183.5
CO/N=C/NC(=O)c1ccc([N+](=O)[O-])c(CS(=O)(=O)c2ccc(Cl)cc2)c1	none
O=C(CSc1nc2ccccc2c(=O)n1Cc1ccco1)Nc1cccc(O)c1	none (no result: JMJD2E inh)
O=C(Nc1ccccc1Cl)c1ccc(Cl)cc1Cl	KCNH2 3.1 inh -71.7
O=C(NC(=S)NNC(=O)c1ccccc1O)c1ccccc1	CtBP-E1A inh -94, Six1-Eya2 blk -75 (no result: JMJD2E inh)
COc1ccc(Nc2nc(N3CCCCC3)c3ccccc3n2)cc1	none
Cc1ccc(OCC(=O)N2CCN(c3nnc(-c4ccccc4)c4ccccc34)CC2)cc1	CtBP-E1A inh inconclusive, KCNH2 3.1 inh -70, Six1-Eya2 blk inconclusive
CCN(CC)c1ccc(/C=N/Nc2ccccc2)c(O)c1	JMJD2E inh 16µM (no result: KCNH2 3.1 inh)
Cc1cc(OCC(=O)Nc2ccc(CN3CCCCC3)cc2)ccc1Cl	KCNH2 3.1 inh -86
N#C/C(=C\c1ccc(O)c(O)c1)C(=O)NCCCc1ccccc1	CtBP-E1A inh inconclusive, JMJD2E inh 3.2µM
CCCN1C2CCCC1CC(NC(=O)NC1CCCCC1)C2 (stereo not given)	none
CN1C(=O)/C(=C2\SC(=S)N(C(CCC(=O)O)C(=O)O)C2=O)c2ccccc21 (stereo not given)	JMJD2E inh 13µM
COc1ccc(/C=C/C(=O)c2cc3c(cc2N)OCO3)cc1	JMJD2E inh 22µM
COCCn1c(SCC(=O)NCC2CCCO2)nc2c(c1=O)SC(C)C2 (stereo not given)	none
COc1ccccc1NC(=O)CCC(=O)Nc1cc(OC)c(NC(=O)c2cccs2)cc1OC	CtBP-E1A inh -93, Six1-Eya2 blk -95 (no result: JMJD2E inh)
COc1ccc(C)cc1NC(=O)CSc1ccc(-c2sc(C)nc2C)nn1	none (no result: JMJD2E inh)
CC[n+]1c(/C=C2/C=C(C)CC(C)(C)C2)sc2ccc(OC)cc21	hERG WT inh -71
CCc1ccc(NC(=O)CSc2ccc(-c3ccccn3)nn2)cc1	CtBP-E1A inh inconclusive, Six1-Eya2 blk inconclusive (no result: JMJD2E inh)
O=C(O)c1ccccc1-c1ccc(/C=c2\sc3nc4cc(Br)cnc4n3c2=O)o1	CtBP-E1A inh inconclusive, Six1-Eya2 blk -81
Cc1ccc(N/C(N)=N/c2nc(C)cc(N3CCCCC3)n2)c(C)c1	KCNH2 3.1 inh -96.7 (no result: CtBP-E1A inh)
CN(C)S(=O)(=O)c1cccc(-c2nn(-c3ccccc3)cc2/C=C(\C#N)c2nc3ccccc3[nH]2)c1	KCNH2 3.1 inh -76
CCN(CC)Cc1ccc(NC(=O)c2sc3cc(Cl)ccc3c2Cl)cc1	KCNH2 3.1 inh -95
Cc1cccc(NC(=O)C(c2cccc([N+](=O)[O-])c2)N2CCCCC2)c1 (stereo not given)	none
O=C(c1ccccc1)c1ccc(OCCCCN2CCCCC2)cc1	JMJD2E inh inconclusive
Cc1ccc(CN(C)C(=O)CCNS(=O)(=O)c2ccccc2)o1	none (no result: JMJD2E inh)
CCOC(=O)Cc1csc(NC(=O)CCCN2C(=O)c3ccccc3C2=O)n1	none
CCC1(c2ccc(F)cc2)NC(=O)N(CC(=O)N2c3ccccc3NC(=O)C2(C)C)C1=O (stereo not given)	none (no result: JMJD2E inh)
CN(C)Cc1c(O)ccc2c(=O)c(-c3ccc(Cl)cc3)coc12	none (no result: JMJD2E inh)
C#CCn1c(=NC(=O)c2ccc(S(=O)(=O)N3CCc4ccccc4C3)cc2)sc2cc(S(N)(=O)=O)ccc21	JMJD2E inh 6.31µM
Cc1ccnc(N2CCC(C(=O)NCc3ccc4c(c3)OCO4)CC2)n1	hERG WT inh -195, JMJD2E inh inconclusive
O=C(N/N=C/c1ccc(O)cc1O)c1ccncc1	CtBP-E1A inh -91.2, Six1-Eya2 blk -92.9 (no result: JMJD2E inh)
Cc1ccccc1N(C(=O)CNC(=O)c1ccco1)C(C(=O)NC1CCCCC1)c1cccnc1 (stereo not given)	none (no result: JMJD2E inh)

Screens from PubChem.
